Assay results from the supplement of paper PMC10849652.
About 7,900 targets were measured; listed, in parts, are those with a hit and a random draw of the rest. About 0.6% of all pairs of compound and target were hits.

Key:
Assay in all cases: log2 fold change, soluble protein after heating vs DMSO (PISA); higher = thermal stabilisation; K562 cells, 10 uM, 30 min; active = over 0.2 and 3.5 SD of the protein, either way, in both replicates (recomputed)
[1] = compound: C1=CC=C(C=C1)[C@H](COC2=CC3=C(C=C2)NC(=O)N3)NC(=O)C4=CC=CN(C4=O)CC5=CC(=C(C=C5)F)F
Summary of the method: (§1)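 Soluble protein was quantified by TMTpro 16plex LC-MS/MS after channel sums were equalised. It was obtained as the supernatant after 21,000xg for 90 min from pooled aliquots of K562 cells (2×10^6 cells/mL, 10 μM compound, 30 min) heated for 3 min across 48°C-58°C and extracted in PBS with 0.5% NP-40 at 4°C. Thermal stability values are relative to control samples and come from duplicates. They are given as log2 fold changes.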

[2] = compound: CC1=C(SC2=C1C(=N[C@H](C3=NN=C(N32)C)CC(=O)N)C4=CC=C(C=C4)Cl)C
Summary of the method: as §1

[3] = compound: CC1=C2C(=CC=C1)N=C(N(C2=O)C3=CC=CC=C3C)CN4C=NC5=C(N=CN=C54)N
Summary of the method: as §1

[4] = compound: Cc1sc2c(c1C)C(c1ccc(Cl)cc1)=N[C@@H](CC(=O)OC(C)(C)C)c1nnc(C)n1-2
Summary of the method: as §1

[5] = compound: c1ccc([C@@H]2C[C@H]2NC2CCNCC2)cc1
Summary of the method: as §1

Measured: log2 fold change

RPS6KA1 isoform 2 (UniProt Q15418)
inactive: [1] -0.059 | [2] 0.048 | [3] 0.051 | [4] -0.009 | [5] -0.018

RPS27A (UniProt P62979)
inactive: [1] 0.076 | [2] -0.111 | [3] -0.281 | [4] 0.108 | [5] -0.025

RNF187 (UniProt Q5TA31)
inactive: [1] -0.047 | [2] 0.07 | [3] -0.033 | [4] -0.083 | [5] -0.033

RHOXF2 (UniProt Q9BQY4)
inactive: [1] 0.004 | [2] -0.031 | [3] 0.024 | [4] 0.012 | [5] 0.057

RBM39 (UniProt Q14498)
Chain of UniProt Q14498 (Q14498 whole entry, looked up): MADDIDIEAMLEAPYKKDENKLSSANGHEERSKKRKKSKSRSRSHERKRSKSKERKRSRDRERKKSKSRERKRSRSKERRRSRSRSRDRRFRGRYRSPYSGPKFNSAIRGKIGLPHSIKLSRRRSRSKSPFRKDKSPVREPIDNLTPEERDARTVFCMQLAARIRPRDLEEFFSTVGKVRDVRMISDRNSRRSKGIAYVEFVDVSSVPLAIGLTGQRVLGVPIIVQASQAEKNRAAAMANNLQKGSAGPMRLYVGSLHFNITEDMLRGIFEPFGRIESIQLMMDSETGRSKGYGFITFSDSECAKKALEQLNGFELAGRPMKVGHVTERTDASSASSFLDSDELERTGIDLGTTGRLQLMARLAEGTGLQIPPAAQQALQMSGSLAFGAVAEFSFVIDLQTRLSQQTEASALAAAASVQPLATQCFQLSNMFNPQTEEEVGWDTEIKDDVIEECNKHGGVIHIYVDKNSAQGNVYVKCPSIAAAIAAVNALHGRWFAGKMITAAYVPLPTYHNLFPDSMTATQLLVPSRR
inactive: [1] 0.015 | [2] -0.004 | [3] -0.02 | [4] 0.019 | [5] 0.158

SH3PXD2B (UniProt A1X283)
inactive: [1] 0.07 | [2] 0.029 | [3] 0.001 | [4] -0.038 | [5] -0.046

RAB3D (UniProt O95716)
inactive: [1] 0.023 | [2] -0.105 | [3] 0.007 | [4] -0.082 | [5] 0.201

SLC12A9 (UniProt Q9BXP2)
inactive: [1] 0.013 | [2] -0.002 | [3] 0.014 | [4] -0.035 | [5] 0.028

SLC1A5 (UniProt Q15758)
inactive: [1] -0.003 | [2] 0.035 | [3] -0.026 | [4] 0.013 | [5] 0.022

REL (UniProt Q04864)
inactive: [1] 0.058 | [2] 0.048 | [3] 0.046 | [4] 0.037 | [5] 0.065

RRP36 (UniProt Q96EU6)
inactive: [1] 0.119 | [2] -0.266 | [3] -0.228 | [4] 0.245 | [5] 0.019

SDHAF2 (UniProt Q9NX18)
inactive: [1] -0.02 | [2] 0.078 | [3] -0.013 | [4] -0.097 | [5] -0.096

RAB3IL1 (UniProt Q8TBN0)
inactive: [1] 0.018 | [2] -0.013 | [3] 0.078 | [4] -0.03 | [5] -0.076

RAB3GAP2 (UniProt Q9H2M9)
Chain of UniProt Q9H2M9 (Q9H2M9 whole entry, looked up): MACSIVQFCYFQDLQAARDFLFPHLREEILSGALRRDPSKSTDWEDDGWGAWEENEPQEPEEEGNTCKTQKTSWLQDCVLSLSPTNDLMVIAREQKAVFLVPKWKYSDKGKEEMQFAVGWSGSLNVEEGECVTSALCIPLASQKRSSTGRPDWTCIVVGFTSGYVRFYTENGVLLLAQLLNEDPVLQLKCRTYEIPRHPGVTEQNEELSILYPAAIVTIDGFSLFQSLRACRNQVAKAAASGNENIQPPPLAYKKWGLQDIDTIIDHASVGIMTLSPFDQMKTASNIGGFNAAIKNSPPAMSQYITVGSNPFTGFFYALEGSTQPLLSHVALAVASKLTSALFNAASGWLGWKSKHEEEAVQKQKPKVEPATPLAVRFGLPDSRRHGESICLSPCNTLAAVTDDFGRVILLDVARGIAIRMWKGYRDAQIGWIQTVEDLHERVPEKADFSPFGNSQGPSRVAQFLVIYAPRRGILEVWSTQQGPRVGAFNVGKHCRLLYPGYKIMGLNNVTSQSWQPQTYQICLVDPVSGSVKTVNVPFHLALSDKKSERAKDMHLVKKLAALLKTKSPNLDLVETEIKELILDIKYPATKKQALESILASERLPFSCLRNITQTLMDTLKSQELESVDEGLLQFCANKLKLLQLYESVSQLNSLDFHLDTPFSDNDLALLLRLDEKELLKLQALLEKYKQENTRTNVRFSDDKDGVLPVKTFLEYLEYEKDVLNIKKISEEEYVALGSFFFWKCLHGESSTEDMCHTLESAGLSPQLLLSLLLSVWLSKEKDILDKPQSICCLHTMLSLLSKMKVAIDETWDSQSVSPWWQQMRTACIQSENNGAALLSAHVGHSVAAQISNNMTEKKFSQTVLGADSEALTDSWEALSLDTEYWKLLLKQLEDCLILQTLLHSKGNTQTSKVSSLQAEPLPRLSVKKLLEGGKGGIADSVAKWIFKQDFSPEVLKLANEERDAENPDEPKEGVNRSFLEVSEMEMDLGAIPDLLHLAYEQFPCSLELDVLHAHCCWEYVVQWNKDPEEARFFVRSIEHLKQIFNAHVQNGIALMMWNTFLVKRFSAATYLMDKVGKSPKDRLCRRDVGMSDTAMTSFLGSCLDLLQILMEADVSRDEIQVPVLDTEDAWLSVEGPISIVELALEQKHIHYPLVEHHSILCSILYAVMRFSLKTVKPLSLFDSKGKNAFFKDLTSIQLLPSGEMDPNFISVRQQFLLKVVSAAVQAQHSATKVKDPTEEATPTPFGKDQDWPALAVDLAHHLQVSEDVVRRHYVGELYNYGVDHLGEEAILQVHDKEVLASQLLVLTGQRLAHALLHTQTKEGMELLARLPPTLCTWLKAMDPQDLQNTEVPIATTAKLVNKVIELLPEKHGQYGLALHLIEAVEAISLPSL
inactive: [1] -0.023 | [2] -0.07 | [3] 0.051 | [4] 0.04 | [5] 0.001

ROCK1 (UniProt Q13464)
Chain of UniProt Q13464 (Q13464 whole entry, looked up): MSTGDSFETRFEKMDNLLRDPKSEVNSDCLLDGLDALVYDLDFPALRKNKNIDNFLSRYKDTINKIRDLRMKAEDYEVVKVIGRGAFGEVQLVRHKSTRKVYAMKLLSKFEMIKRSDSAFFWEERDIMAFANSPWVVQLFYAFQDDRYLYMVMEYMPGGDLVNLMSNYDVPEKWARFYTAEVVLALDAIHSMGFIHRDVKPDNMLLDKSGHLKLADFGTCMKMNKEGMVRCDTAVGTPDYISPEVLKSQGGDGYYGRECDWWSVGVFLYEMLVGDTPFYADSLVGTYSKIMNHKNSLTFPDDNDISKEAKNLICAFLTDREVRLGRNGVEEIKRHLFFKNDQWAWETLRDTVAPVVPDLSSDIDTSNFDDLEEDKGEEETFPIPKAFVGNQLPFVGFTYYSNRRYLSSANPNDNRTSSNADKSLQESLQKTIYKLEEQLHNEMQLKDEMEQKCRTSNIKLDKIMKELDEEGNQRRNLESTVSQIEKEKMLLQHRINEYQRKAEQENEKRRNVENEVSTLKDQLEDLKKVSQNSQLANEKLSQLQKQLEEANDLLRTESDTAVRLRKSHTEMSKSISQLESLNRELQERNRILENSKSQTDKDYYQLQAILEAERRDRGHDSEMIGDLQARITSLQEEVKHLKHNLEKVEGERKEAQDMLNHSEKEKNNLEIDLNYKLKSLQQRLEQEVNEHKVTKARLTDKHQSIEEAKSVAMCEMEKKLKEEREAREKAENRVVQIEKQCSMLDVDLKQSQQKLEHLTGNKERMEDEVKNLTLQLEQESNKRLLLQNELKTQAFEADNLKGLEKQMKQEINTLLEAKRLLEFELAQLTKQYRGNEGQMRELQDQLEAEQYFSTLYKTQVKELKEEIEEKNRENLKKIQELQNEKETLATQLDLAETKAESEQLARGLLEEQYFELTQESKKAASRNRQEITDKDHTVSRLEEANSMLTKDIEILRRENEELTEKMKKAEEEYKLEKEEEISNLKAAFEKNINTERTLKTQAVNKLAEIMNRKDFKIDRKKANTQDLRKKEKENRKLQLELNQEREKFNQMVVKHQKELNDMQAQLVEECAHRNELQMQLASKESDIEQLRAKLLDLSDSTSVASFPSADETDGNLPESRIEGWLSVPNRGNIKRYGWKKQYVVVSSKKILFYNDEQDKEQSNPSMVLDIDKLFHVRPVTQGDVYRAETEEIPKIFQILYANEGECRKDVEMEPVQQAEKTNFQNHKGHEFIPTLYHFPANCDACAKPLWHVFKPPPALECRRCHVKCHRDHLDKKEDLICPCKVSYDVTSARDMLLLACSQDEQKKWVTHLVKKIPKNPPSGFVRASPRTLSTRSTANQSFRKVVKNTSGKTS
inactive: [1] -0.017 | [2] 0.027 | [3] 0.032 | [4] -0.018 | [5] -0.015

SLC12A5 (UniProt Q9H2X9)
inactive: [1] 0.102 | [2] 0.099 | [3] 0.066 | [4] -0.064 | [5] 0.055

SEC31A (UniProt O94979)
inactive: [1] -0.067 | [2] 0.034 | [3] 0.09 | [4] -0.03 | [5] -0.006

RIC8A isoform 3 (UniProt Q9NPQ8)
inactive: [1] -0.033 | [2] 0.02 | [3] 0.015 | [4] -0.041 | [5] -0.094

RDH13 (UniProt Q8NBN7)
inactive: [1] -0.013 | [2] 0.052 | [3] 0.032 | [4] 0.013 | [5] -0.062

SLC18B1 (UniProt Q6NT16)
inactive: [1] 0.015 | [2] 0.028 | [3] 0.061 | [4] 0.009 | [5] -0.039

RBM33 (UniProt Q96EV2)
inactive: [1] 0.002 | [2] -0.018 | [3] 0.029 | [4] -0.004 | [5] 0.012

RRP9 (UniProt O43818)
inactive: [1] 0.036 | [2] -0.136 | [3] 0.02 | [4] 0.015 | [5] 0.1

SCLT1 (UniProt Q96NL6)
inactive: [1] 0.078 | [2] 0.215 | [3] 0.222 | [4] 0.001 | [5] -0.039

SIRT2 (UniProt Q8IXJ6)
inactive: [1] -0.075 | [2] 0.107 | [3] 0.105 | [4] 0.093 | [5] -0.016

RGS10 (UniProt O43665)
inactive: [1] 0.014 | [2] 0.042 | [3] -0.035 | [4] -0.022 | [5] -0.058

SEC23IP (UniProt Q9Y6Y8)
inactive: [1] -0.037 | [2] 0.001 | [3] 0.063 | [4] 0.031 | [5] -0.037

RUFY1 (UniProt Q96T51)
inactive: [1] -0.006 | [2] -0.029 | [3] 0.041 | [4] 0.002 | [5] -0.028

RPP14 (UniProt O95059)
inactive: [1] 0.044 | [2] -0.023 | [3] -0.028 | [4] 0.002 | [5] -0.009

RIOK3 (UniProt O14730)
inactive: [1] -0.015 | [2] -0.008 | [3] -0.016 | [4] -0.008 | [5] 0.024

RCC1 isoform 2 (UniProt P18754)
inactive: [1] -0.175 | [2] 0.096 | [3] 0.176 | [4] 0.012 | [5] -0.058

SELENOH (UniProt Q8IZQ5)
inactive: [1] 0.049 | [2] -0.107 | [3] -0.258 | [4] -0.028 | [5] 0.08

RALGPS2 (UniProt Q86X27)
inactive: [1] -0.069 | [2] 0.073 | [3] -0.093 | [4] 0.116 | [5] -0.01

SAMSN1 isoform 3 (UniProt Q9NSI8)
inactive: [1] -0.028 | [2] 0.014 | [3] 0.025 | [4] -0.01 | [5] -0.01

RARS (UniProt P54136)
inactive: [1] -0.057 | [2] -0.081 | [3] -0.02 | [4] 0.169 | [5] 0.024

RPS9 (UniProt P46781)
inactive: [1] 0.073 | [2] -0.19 | [3] -0.24 | [4] 0.134 | [5] 0

SEPTIN5 (UniProt Q99719)
inactive: [1] -0.021 | [2] 0.069 | [3] 0.014 | [4] -0.045 | [5] -0.016

RAD50 isoform 2 (UniProt Q92878)
inactive: [1] -0.006 | [2] 0.017 | [3] 0.061 | [4] 0 | [5] 0.014

RBBP6 (UniProt Q7Z6E9)
Chain of UniProt Q7Z6E9 (Q7Z6E9 whole entry, looked up): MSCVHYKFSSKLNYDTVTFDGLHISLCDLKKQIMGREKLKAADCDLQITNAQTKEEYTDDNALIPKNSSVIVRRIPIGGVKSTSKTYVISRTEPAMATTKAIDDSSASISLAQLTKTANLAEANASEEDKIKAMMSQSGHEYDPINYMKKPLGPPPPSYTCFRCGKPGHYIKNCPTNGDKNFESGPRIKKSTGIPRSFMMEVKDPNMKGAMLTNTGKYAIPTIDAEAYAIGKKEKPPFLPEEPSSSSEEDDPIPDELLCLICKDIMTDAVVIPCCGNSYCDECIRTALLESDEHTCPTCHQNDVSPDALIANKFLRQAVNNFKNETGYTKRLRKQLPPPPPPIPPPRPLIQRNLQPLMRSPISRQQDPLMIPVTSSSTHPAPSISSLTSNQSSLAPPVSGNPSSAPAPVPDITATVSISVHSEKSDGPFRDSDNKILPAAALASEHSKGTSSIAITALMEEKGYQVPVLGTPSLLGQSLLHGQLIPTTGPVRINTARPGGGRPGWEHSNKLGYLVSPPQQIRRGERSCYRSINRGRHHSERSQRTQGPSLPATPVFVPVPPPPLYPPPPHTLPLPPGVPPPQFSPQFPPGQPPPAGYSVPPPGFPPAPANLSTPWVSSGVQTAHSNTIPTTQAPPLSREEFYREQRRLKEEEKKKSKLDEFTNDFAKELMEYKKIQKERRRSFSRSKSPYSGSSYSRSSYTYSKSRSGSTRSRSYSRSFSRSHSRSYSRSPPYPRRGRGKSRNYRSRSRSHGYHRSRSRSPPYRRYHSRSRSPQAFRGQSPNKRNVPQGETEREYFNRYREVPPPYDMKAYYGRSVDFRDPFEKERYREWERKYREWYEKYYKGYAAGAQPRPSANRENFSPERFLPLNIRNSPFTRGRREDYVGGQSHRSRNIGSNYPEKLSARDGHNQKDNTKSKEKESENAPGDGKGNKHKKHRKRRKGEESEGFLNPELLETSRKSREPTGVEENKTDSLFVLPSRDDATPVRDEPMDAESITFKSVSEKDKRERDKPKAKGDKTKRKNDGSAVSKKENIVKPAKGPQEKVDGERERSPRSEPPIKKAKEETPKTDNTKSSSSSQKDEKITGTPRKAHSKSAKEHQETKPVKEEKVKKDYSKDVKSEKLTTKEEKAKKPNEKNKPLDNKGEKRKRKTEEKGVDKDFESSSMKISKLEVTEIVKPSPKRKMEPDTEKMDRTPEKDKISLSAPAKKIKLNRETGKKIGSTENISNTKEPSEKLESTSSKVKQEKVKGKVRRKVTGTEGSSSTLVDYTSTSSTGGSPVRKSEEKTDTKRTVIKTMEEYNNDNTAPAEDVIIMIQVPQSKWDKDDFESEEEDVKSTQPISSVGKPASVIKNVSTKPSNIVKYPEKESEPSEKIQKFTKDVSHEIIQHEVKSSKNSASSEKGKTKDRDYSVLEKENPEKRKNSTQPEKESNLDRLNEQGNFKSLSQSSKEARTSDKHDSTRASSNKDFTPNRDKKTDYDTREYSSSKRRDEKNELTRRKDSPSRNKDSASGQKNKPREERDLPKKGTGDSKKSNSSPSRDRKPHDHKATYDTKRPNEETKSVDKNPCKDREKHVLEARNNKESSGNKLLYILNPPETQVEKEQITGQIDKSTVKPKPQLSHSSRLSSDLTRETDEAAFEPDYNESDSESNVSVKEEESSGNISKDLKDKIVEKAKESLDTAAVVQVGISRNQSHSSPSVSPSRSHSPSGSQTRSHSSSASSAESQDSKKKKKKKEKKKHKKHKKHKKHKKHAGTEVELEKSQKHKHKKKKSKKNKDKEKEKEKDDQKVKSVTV
inactive: [1] 0.094 | [2] 0.119 | [3] -0.017 | [4] 0.066 | [5] -0.32

RPS6KA2 isoform 2 (UniProt Q15349)
inactive: [1] -0.016 | [2] 0.045 | [3] 0.087 | [4] -0.015 | [5] -0.02

SCD (UniProt O00767)
inactive: [1] 0.011 | [2] -0.019 | [3] 0.012 | [4] 0.054 | [5] 0.027

SFXN5 (UniProt Q8TD22)
inactive: [1] -0.079 | [2] 0.024 | [3] -0.11 | [4] 0.007 | [5] -0.061
